Screening results: PubChem, Sanford-Burnham Center for Chemical Genomics
H9c2 protect: cardioprotection against H2O2-induced cell death, primary screen, uHTS, H9c2 cells, ATPLite luminescence; AID 588492, 2011; 360,000 compounds, 0.63% hits; protection from H2O2 cell death, % at 20 µM; H9c2 cardiomyocytes, H2O2 injury protection, 2 h;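 active means compounds giving at least 50% protection of heart cells from peroxide-induced death in the single-dose screen, raw or plate-pattern-corrected value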
FAS TE block: FAS thioesterase domain inhibitors, primary screen, biochemical, fluorescence intensity, uHTS. Fatty acid synthase (Homo sapiens), P49327. recombinant FAS-TE, OMFH fluorogenic substrate, fluorescence endpoint. inhibition, % at 15 µM. 360,000 compounds, 0.67% hits. AID 602261, 2012;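 active means compounds whose normalised, plate-corrected inhibition of enzyme fluorescence in the single-dose primary screen is 50% or more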
CRFBP-R2 block: antagonists of CRF-BP/CRF-R2 complex, primary screen, cell-based, HEK293, calcium dye fluorescence, uHTS. CRF-induced calcium fluorescence. inhibition, % at 11.8 µM. 350,000 compounds, 0.59% hits. AID 588475, 2011;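 active means inhibition of the ligand-induced calcium signal above about 50% at the single tested concentration, limit read from the data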
PfGluPho inh: PfG6PD enzyme inhibitors, primary screen, biochemical, fluorescence intensity, uHTS | PfGluPho enzyme, NADPH resazurin-diaphorase fluorescence | inhibition, % at 20 µM | 350,000 compounds, 0.78% hits | AID 504690, 2011;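 active means inhibition reaching at least a set limit at 20 µM in the primary screen, cut at about 59% in these data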
CRFR2-BP ag: agonists of CRF-BP/CRF-R2 complex, primary screen, cell-based, HEK293, calcium dye fluorescence, uHTS. activation, % at 13.2 µM. calcium dye fluorescence (FLIPR); percent of saturating CRF peptide response. 350,000 compounds, 0.46% hits. AID 588473, 2011. CRF-binding protein / CRF receptor 2 complex (human);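 active means activation of at least 50%, plus an integration ratio under a set limit after plate pattern correction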
aDG glyco up: activators of alpha-DG glycosylation, primary screen, uHTS, Pro5-aDG cells, AlphaScreen. AID 624168, 2012. alpha-DG glycosylation AlphaScreen (IIH6); 0% Pro5, 100% B10-LARGE cell signal. 360,000 compounds, 0.22% hits. activation, % at 10 µM;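 active means activation of at least 8% versus controls, or a plate z-score of at least 8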;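 further: Pro5 are CHO cells carrying HIG-tagged alpha-DG that lacks glycosylation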
FAS-TE inh conf: FAS thioesterase domain inhibitors, confirmation, biochemical, fluorescence intensity, single concentration; shares compounds with FAS TE block; recombinant FAS-TE, OMFH fluorogenic substrate; inhibition, % at 15 µM; 2,300 compounds, 45% hits; AID 624325, 2012;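 active means compounds inhibiting the enzyme by at least 50% at 15 µM in any one of the replicates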
Large screens that a line does not name were inactive (follow-up assays come after a bar, where shown). Compounds with a hit are over-represented: about 3.2% of the library has one in this group of screens.

CCOC1=C2[C@H]([C@H]3C(=O)N(c4ccccc4)C(=O)[C@H]3C1)[C@@H](C(C)C)N(S(=O)(=O)c1ccc(C)cc1)[C@H]2c1ccccc1	FAS TE block 58 (no result: CRFBP-R2 block, PfGluPho inh, CRFR2-BP ag) | FAS-TE inh conf inactive
COc1cccc(NC(=O)CN2C(=O)COc3ccc(S(=O)(=O)N4CCC(C)CC4)cc32)c1	FAS TE block 60.7 | FAS-TE inh conf 66.2
COc1ccc2cc3cc(C(=O)N4CCCCCC4)oc3nc2c1	FAS TE block 74.3 | FAS-TE inh conf 55.7
CCCn1c(SCC(=O)NC2CCCC2)nnc1C(C)C	none
O=C(CN1C(=O)NC2(CCc3ccccc32)C1=O)Nc1ccc(Cl)cc1F (stereo unspecified)	none
CN(CCc1ccccc1)c1cc2c(c3c1ccn3C)C1CCC2O1 (stereo unspecified)	none (no result: CRFBP-R2 block, PfGluPho inh, CRFR2-BP ag)
Cc1cccc(NC(=S)NC(=O)CCc2ccccc2)c1C	none
Cn1c(O)c(N=NC(=S)Nc2ccccc2F)c2cc(S(=O)(=O)N3CCOCC3)ccc21	none
CCn1c(SCC(=O)NC2CCCCC2)nc2ccccc2c1=O	none
CCOC1=C2[C@@H](CN(S(=O)(=O)c3ccc(C)cc3)[C@H]2c2cccc3ccccc23)[C@H]2C(=O)N(c3ccccc3)C(=O)[C@H]2C1	FAS TE block 77 (no result: CRFBP-R2 block, PfGluPho inh, CRFR2-BP ag) | FAS-TE inh conf inactive
CN(Cc1ccc(F)cc1)S(=O)(=O)c1nnc(NC(=O)c2ccccc2)s1	none
O=C(CSc1nc2ccccc2s1)c1cc2ccccc2o1	none
O=[N+]([O-])c1ccc(S(=O)(=O)Nc2ccc(-c3ccccc3)cc2)cc1	FAS TE block 70.2 | FAS-TE inh conf 70.2
O=C(/C=C/c1cccc([N+](=O)[O-])c1)NCCSCc1ccc(Cl)cc1	FAS TE block 54 | FAS-TE inh conf 51
Cc1ccc(S(=O)(=O)N2C[C@H]3[C@H]4C(=O)N(c5ccccc5)C(=O)[C@H]4CC(=O)[C@H]3[C@@H]2c2ccccc2)cc1	none (no result: CRFBP-R2 block, PfGluPho inh, CRFR2-BP ag)
COCCCNc1ccn2nc(-c3ccc(OCCN4CCOCC4)cc3)cc2n1	none (no result: CRFBP-R2 block, PfGluPho inh, CRFR2-BP ag)
COc1cc(/C=N/NC(=O)Nc2cccc3nsnc23)cc(OC)c1OC	none
Cc1c(Br)c([N+](=O)[O-])nn1CCCC(=O)N1CCN(c2ccccc2)CC1	FAS TE block 54 | FAS-TE inh conf 43
Cc1ccc(NC(=O)NNC(=O)Cn2nc(-c3ccccc3)c(-c3ccccc3)c(C#N)c2=O)cc1	FAS TE block 68.1 | FAS-TE inh conf 57.6
Cc1cc(Br)ccc1NC(=O)CN(C)C(=O)c1cc([N+](=O)[O-])ccc1N1CCOCC1	FAS TE block 64 | FAS-TE inh conf 77
O=C1/C(=C/c2ccccc2Cl)SC(=S)N1CCCC(=O)N(CCO)c1ccccc1	FAS TE block 56.3 | FAS-TE inh conf 39.6
CC(C)OC(=O)/C(C#N)=C/c1cn(C)c2ccccc12	FAS TE block 52.2 | FAS-TE inh conf 49.4
COc1ccccc1N1CCN(C(=O)CCCn2c(=S)[nH]c3ccccc3c2=O)CC1	FAS TE block 53 | FAS-TE inh conf inactive
COc1ccc(-c2cc(-c3ccccc3)nc(SC(C)C(=O)O)c2C#N)cc1 (stereo unspecified)	none
CN(C)CCCNC(=O)/C(=C\C=C\c1ccccc1)NC(=O)c1ccc([N+](=O)[O-])cc1	FAS TE block 86 | FAS-TE inh conf 89
O=S(=O)(Nc1ccc(-c2csc(-c3ccccc3)n2)cc1)c1ccc(F)cc1	FAS TE block 57.5 | FAS-TE inh conf inactive
C=CCn1c(O)c(N=NC(=S)Nc2ccccc2C)c2cc(S(=O)(=O)N3CCOCC3)ccc21	FAS TE block 64.0 | FAS-TE inh conf inactive
CCOC(=O)C1CCN(C(=O)c2cc3cc4ccc(C)cc4nc3o2)CC1	FAS TE block 55.2 | FAS-TE inh conf 62.5
O=C(Nc1ccc(S(=O)(=O)N2CCCC2)cc1)N1c2ccccc2Sc2ccccc21	FAS TE block 76 | FAS-TE inh conf inactive
Cc1ccccc1N(C(=O)CNC(=O)c1ccco1)C(C(=O)NC1CCCC1)c1ccncc1 (stereo unspecified)	none
C/C(=N\Nc1nc(Cl)c(Cl)cc1Cl)c1ccc(S(=O)(=O)NCc2ccco2)cc1	FAS TE block 52 | FAS-TE inh conf inactive
O=C(C[C@H]1C[C@H](C(=O)N2CCCCC2)[C@@]2(CCc3ccccc3)c3[nH]c4ccc(Cl)cc4c3CCN2C1=O)NCCCn1ccnc1	none
CCCN1CCN(CCCNC(=O)CN2C(=O)c3cccnc3Oc3ccc(Cl)cc32)CC1	none
C[C@@H]1CN([C@H](C)CO)S(=O)(=O)c2ccc(C#Cc3ccccc3F)cc2O[C@@H]1CN(C)C(=O)Cc1ccccc1	FAS TE block 70 | FAS-TE inh conf 41
O=C(O)CCN1C(=O)/C(=C/c2ccc(-c3nc4ccccc4s3)o2)SC1=S	none
CC(=O)c1ccc(N(C(=O)c2ccco2)C(C(=O)NC2CCCC2)c2ccc(N3CCOCC3)cc2)cc1 (stereo unspecified)	FAS TE block 55 | FAS-TE inh conf 52
CC(C)C(=O)Nc1nc(-c2ccc(S(=O)(=O)N3CCOCC3)cc2)cs1	FAS TE block 85 | FAS-TE inh conf 86
COc1ccc(C(=O)N2CCN(CCc3ccccc3)CC2)cc1[N+](=O)[O-]	FAS TE block 87 | FAS-TE inh conf 90
CCn1c(CC(=O)Nc2ccccc2Cl)nnc1SCC(=O)NC1CCCC1	none
Cc1ccc(N2C(=O)C3CC(c4ccccc4)=C4C5C=CC(C6C(=O)N(c7ccc(C)cc7)C(=O)C56)C4C3C2=O)cc1 (stereo unspecified)	FAS TE block 85 | FAS-TE inh conf inactive
O=C(CSc1ccc(Cl)cc1)N1CCN(c2ncc(C(F)(F)F)cc2Cl)CC1	FAS TE block 53 | FAS-TE inh conf inactive
Cc1c(Cl)c([N+](=O)[O-])nn1CCCC(=O)Nc1cc(Oc2ccccc2)cc([N+](=O)[O-])c1	FAS TE block 53, CRFBP-R2 block 59 | FAS-TE inh conf inactive
CN(CC(=O)Nc1ccc(Cl)c(Cl)c1)C(=O)C12CC3CC(CC(C3)C1)C2	FAS TE block 54.1 | FAS-TE inh conf inactive
Cc1ccsc1/C=C/c1n[nH]c(=O)c(C#N)c1C	none
CC1(C)Cc2c(cnn2-c2ccc(F)cc2)C(NC(=O)CCN2CCCCC2=O)C1 (stereo unspecified)	none
Nc1nnnn1/N=C/c1cc(Cl)ccc1O	none
COc1ccccc1N(C)S(=O)(=O)c1ccc(C(=O)Nc2cc(OC)c(OC)c(OC)c2)cc1	none
